Laboratory results reported in PubChem BioAssay AID1159580 (chemical genetic matrix, 2015).
Out of some 5,500 compounds screened, about 2,000 (36%) were called active. About 18% were inconclusive and are not listed. No stated cut-off is given here; in the data, active means normalized growth mostly below about 0.91 (no sharp cut-off); inconclusive means no clear call, values can overlap the other calls; inactive means mostly above about 0.92. The list shows a part of the results.

Experiment: chemical genetic growth profiling, strain panel (AID 1159580);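 further: tested at 20 µM; growth read once vehicle control cultures reached saturation at 30 °C; 1 = growth at the plate median or of vehicle wells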
Conditions: S. cerevisiae deletion strains, growth OD
[1] = locus YAL021C, strain ccr4, stronger effect = lower value
[2] = locus YAL026C, strain drs2, stronger effect = lower value
[3] = locus YAL030W, strain snc1, stronger effect = lower value
[4] = locus YBL061C, strain skt5, stronger effect = lower value
[5] = locus YBR009C, strain hhf1, stronger effect = lower value
[6] = locus YBR023C, strain chs3, stronger effect = lower value
[7] = locus YBR171W, strain sec66, stronger effect = lower value
[8] = locus YBR231C, strain swc5, stronger effect = lower value
[9] = locus YBR279W, strain paf1, stronger effect = lower value
[10] = locus YCL011C, strain gbp2, stronger effect = lower value
[11] = locus YCL016C, strain dcc1, stronger effect = lower value
[12] = locus YCL061C, strain MRC1, stronger effect = lower value
[13] = locus YCL069W, strain vba3, stronger effect = lower value
[14] = locus YCR088W, strain abp1, stronger effect = lower value
[15] = locus YDL005C, strain med2, stronger effect = lower value
[16] = locus YDL040C, strain nat1, stronger effect = lower value
[17] = locus YDR001C, strain nth1, stronger effect = lower value
[18] = locus YDR069C, strain doa4, stronger effect = lower value
[19] = locus YDR137W, strain rgp1, stronger effect = lower value
[20] = locus YDR159W, strain sac3, stronger effect = lower value
[21] = locus YDR297W, strain sur2, stronger effect = lower value
[22] = locus YDR334W, strain swr1, stronger effect = lower value
[23] = locus YDR335W, strain msn5, stronger effect = lower value
[24] = locus YDR392W, strain spt3, stronger effect = lower value
[25] = locus YEL003W, strain gim4, stronger effect = lower value
[26] = locus YEL037C, strain rad23, stronger effect = lower value
[27] = locus YEL061C, strain CIN8 (second series), stronger effect = lower value
[28] = locus YER015W, strain faa2, stronger effect = lower value
[29] = locus YER016W, strain bim1, stronger effect = lower value
[30] = locus YER111C, strain swi4, stronger effect = lower value
[31] = locus YER155C, strain BEM2 (second series), stronger effect = lower value
[32] = locus YFR010W, strain ubp6, stronger effect = lower value
[33] = locus YGL167C, strain pmr1, stronger effect = lower value
[34] = locus YGL173C, strain kem1, stronger effect = lower value
[35] = locus YGL227W, strain vid30, stronger effect = lower value
[36] = locus YGL240W, strain doc1, stronger effect = lower value
[37] = locus YGL253W, strain hxk2, stronger effect = lower value
[38] = locus YHR013C, strain ard1, stronger effect = lower value
[39] = locus YHR027C, strain rpn1, stronger effect = lower value
[40] = locus YHR142W, strain chs7, stronger effect = lower value
[41] = locus YJL092W, strain hpr5, stronger effect = lower value
[42] = locus YJL095W, strain BCK1 (second series), stronger effect = lower value
[43] = locus YJL115W, strain asf1, stronger effect = lower value
[44] = locus YJL129C, strain trk1, stronger effect = lower value
[45] = locus YJL154C, strain vps35, stronger effect = lower value
[46] = locus YJL164C, strain tpk1, stronger effect = lower value
[47] = locus YJL166W, strain qcr8, stronger effect = lower value
[48] = locus YJL187C, strain SWE1, stronger effect = lower value
[49] = locus YKL160W, strain elf1, stronger effect = lower value
[50] = locus YKR026C, strain gcn3, stronger effect = lower value
[51] = locus YKR091W, strain srl3, stronger effect = lower value
[52] = locus YLL001W, strain dnm1, stronger effect = lower value
[53] = locus YLL026W, stronger effect = lower value
[54] = locus YLL041C, strain sdh2, stronger effect = lower value
[55] = locus YLR027C, strain aat2, stronger effect = lower value
[56] = locus YLR221C, strain rsa3, stronger effect = lower value
[57] = locus YLR258W, strain gsy2, stronger effect = lower value
[58] = locus YLR262C, strain YPT6 (second series), stronger effect = lower value
[59] = locus YLR320W, strain mms22, stronger effect = lower value
[60] = locus YLR342W, strain FKS1, stronger effect = lower value
[61] = locus YLR357W, strain rsc2, stronger effect = lower value
[62] = locus YLR370C, strain arc18, stronger effect = lower value
[63] = locus YLR384C, strain iki3, stronger effect = lower value
[64] = locus YML120C, strain ndi1, stronger effect = lower value
[65] = locus YMR058W, strain fet3, stronger effect = lower value
[66] = locus YMR125W, strain sto1, stronger effect = lower value
[67] = locus YMR129W, stronger effect = lower value
[68] = locus YMR205C, strain PFK2, stronger effect = lower value
[69] = locus YMR231W, strain pep5, stronger effect = lower value
[70] = locus YNL071W, strain lat1, stronger effect = lower value
[71] = locus YNL209W, strain ssb2, stronger effect = lower value
[72] = locus YNL248C, strain rpa49, stronger effect = lower value
[73] = locus YNL322C, strain KRE1 (second series), stronger effect = lower value
[74] = locus YNR049C, strain mso1, stronger effect = lower value
[75] = locus YOR001W, strain rrp6, stronger effect = lower value
[76] = locus YOR070C, strain gyp1, stronger effect = lower value
[77] = locus YOR080W, strain dia2, stronger effect = lower value
[78] = locus YOR083W, strain WHI5, stronger effect = lower value
[79] = locus YOR106W, strain vam3, stronger effect = lower value
[80] = locus YOR265W, strain rbl2, stronger effect = lower value
[81] = locus YOR270C, strain vph1, stronger effect = lower value
[82] = locus YOR290C, strain snf2, stronger effect = lower value
[83] = locus YPL051W, strain arl3, stronger effect = lower value
[84] = locus YPL078C, strain atp4, stronger effect = lower value
[85] = locus YPL106C, strain sse1, stronger effect = lower value
[86] = locus YPL240C, strain hsp82, stronger effect = lower value

Measured: normalized growth

C=CCSSSCC=C
active: [31] 0.765 | [70] 0.847 | [72] 0.877
inactive: [1] 0.962 | [2] 0.97 | [3] 0.989 | [4] 1 | [5] 0.957 | [6] 0.986 | [7] 0.994 | [8] 0.974 | [9] 0.991 | [10] 0.984 | [11] 1 | [12] 0.98 | [13] 0.973 | [14] 0.984 | [15] 0.97 | [16] 0.987 | [17] 0.988 | [18] 0.965 | [19] 0.984 | [20] 0.937 | locus YDR195W, strain ref2 0.944 | [21] 0.989 | [22] 0.966 | [23] 0.986 | [24] 0.782 | [25] 0.98 | [26] 0.958 | [27] 0.979 | [28] 0.976 | [29] 0.992 | [30] 0.991 | [32] 0.956 | [33] 0.983 | [34] 0.988 | [35] 0.995 | [36] 0.944 | [37] 0.987 | [38] 0.937 | [39] 1 | [40] 0.981 | [41] 0.966 | [42] 0.991 | [43] 0.975 | [44] 0.958 | [45] 0.979 | [46] 0.974 | [47] 0.976 | [48] 0.984 | [49] 0.995 | [50] 0.978 | [51] 0.983 | [52] 0.994 | [53] 0.991 | [54] 0.982 | [55] 0.972 | [56] 0.992 | [57] 0.999 | [58] 0.995 | [59] 0.967 | [60] 0.98 | [61] 0.891 | [62] 0.978 | [63] 1.01 | [64] 0.974 | [65] 0.975 | [66] 0.946 | [67] 0.98 | [68] 0.967 | [69] 0.978 | [71] 0.992 | [73] 0.974 | [74] 0.98 | [75] 0.96 | [76] 0.992 | [77] 0.972 | [78] 1 | [79] 0.949 | [80] 0.984 | [81] 0.941 | [82] 0.964 | [83] 0.979 | [84] 0.988 | [85] 0.976 | [86] 0.995

C=CCSSCC=C
inactive: [1] 1.02 | [2] 1.04 | [3] 1.03 | [4] 1.03 | [5] 1.03 | [6] 1.02 | [7] 1.04 | [8] 1.04 | [9] 1.02 | [10] 1.04 | [11] 1.03 | [12] 1.03 | [13] 1.03 | [14] 1.04 | [15] 1.05 | [16] 1.03 | [17] 1.04 | [18] 1.03 | [19] 1.07 | [20] 1.08 | locus YDR195W, strain ref2 1.04 | [21] 1.03 | [22] 1.03 | [23] 1.04 | [24] 0.901 | [25] 1.03 | [26] 1.03 | [27] 1.02 | [28] 1.03 | [29] 1.03 | [30] 1.06 | [31] 0.951 | [32] 1.05 | [33] 1.04 | [34] 1.05 | [35] 1.05 | [36] 1.05 | [37] 1.04 | [38] 1.02 | [39] 1.04 | locus YHR030C, strain SLT2, stronger effect = lower value 0.858 | [40] 1.02 | [41] 1.04 | [42] 1.03 | [43] 1.04 | [44] 1.03 | [45] 1.02 | [46] 1.01 | [47] 1.03 | [48] 1.03 | locus YJR066W, strain TOR1, stronger effect = lower value 0.879 | [49] 1.01 | [50] 1.03 | [51] 1.03 | [52] 1.01 | [53] 1.03 | [54] 1.03 | [55] 1.03 | locus YLR113W, strain HOG1, stronger effect = lower value 0.881 | [56] 1.01 | [57] 1.03 | [58] 1.03 | [59] 1.05 | [60] 1.04 | [61] 0.974 | [62] 1.04 | [63] 1.03 | [64] 1.02 | [65] 1.03 | [66] 1.01 | [67] 1.04 | [68] 1.05 | [69] 1.03 | [70] 0.923 | locus YNL183C, strain NPR1, stronger effect = lower value 0.864 | [71] 1.03 | [72] 0.96 | [73] 1.04 | [74] 1.03 | [75] 1.01 | [76] 1.02 | [77] 1.04 | [78] 0.998 | [79] 1.04 | [80] 1.03 | [81] 1.05 | [82] 0.975 | [83] 1 | [84] 1.01 | [85] 1.07 | [86] 1.03 | locus YPL256C, strain CLN2, stronger effect = lower value 0.862
active: locus YHR079C, strain IRE1, stronger effect = lower value 0.841 | locus YJL095W, strain BCK1, stronger effect = lower value 0.822 | locus YOR231W, strain MKK1, stronger effect = lower value 0.823
